Bioassay records: PubChem BioAssay, National Center for Advancing Translational Sciences (NCATS)
Hits are enriched below; roughly 15% of the tested compounds scored in any of these assays.
ELG1 DNA repair – blocks ELG1-dependent DNA repair in HEK293T cells; HEK293T ELG1-luciferase reporter, luminescence, 16 h; DNA damage induced by 5-fluorouridine; Potency, µM (top dose mostly 46.1 µM), most hits filed as inhibitors; AID 504467; 330,000 compounds, 2.3% hits; note: nearly all actives have a fitted effect of over 55% in size
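Quantitative HTS, concentration-response format. 2,000 cells/well co-treated with 5-fluorouridine and compound, 16 hr in 5% CO2 at 37 °C; ONE-Glo luminescence read after 30 min.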
Gal4-VP16 FLuc – counter-screen for ROR gamma inhibitors: Gal4-VP16 reporter; Drosophila S2 Gal4-VP16 UAS-luciferase, luminescence, 20 h; Potency, µM (doses to about 53.6 µM), usual class: inhibitors; 310,000 compounds, 3.5% hits; AID 2546;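 note: Gal4-VP16 expression switched on by copper sulfate through the metallothionein promoter; nearly all actives have a fitted effect of over 50% in size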
RORgamma inh – ROR gamma (mouse) transcription inhibition; P51450; Drosophila S2 Gal4-RORgamma UAS-luciferase reporter, 20 h; Potency, µM (series often up to 53.6 µM), most hits filed as inhibitors; 310,000 compounds, 5.4% hits; AID 2551; note: nearly all actives have a fitted effect of over 60% in size
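Compounds are pin-transferred onto Drosophila Schneider cells expressing a copper-inducible Gal4–ROR gamma transactivation domain fusion. After 1 hr, copper sulfate is added to 700 uM final; luciferase is read 20 hr later.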
TDP1 cell CPT – DT40-hTDP1 cell growth loss with CPT | chicken DT40 Tdp1-/-;hTDP1 cells + 20 nM CPT, ATP luminescence, 48 h | Potency, µM (highest dose often 46.2 µM), usual class: inhibitors | 420,000 compounds, 12% hits | AID 686979; note: nearly all actives have a fitted effect of over 55% in size
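Chicken DT40 Tdp1-/- cells complemented with human TDP1, 400 cells/well, exposed to compounds plus 20 nM camptothecin for at least 48 h at 37 C; viability read as ATP content by CellTiter-Glo luminescence.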
DT40 TDP1 no CPT – qHTS for Inhibitors of human tyrosyl-DNA phosphodiesterase 1 (TDP1): qHTS in cells in absence of CPT. DT40 Tdp1-/- hTDP1 cells, no CPT, ATP luminescence, 48 h. Potency, µM (highest dose often 46.2 µM), hits mostly inhibitors. 420,000 compounds, 15% hits; note: nearly all actives have a fitted effect of over 55% in size
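Chicken DT40 Tdp1-/- cells complemented with human TDP1, screened without camptothecin (DMSO vehicle only), 400 cells/well. Compounds pin-transferred, cells incubated at 37 °C for at least 48 hr. Growth read as ATP-dependent luminescence (CellTiter-Glo, 30 min at RT).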
ALOX12 inh – inhibitors of human 12S-lipoxygenase ALOX12 | P18054 | purified 12hLO, xylenol orange hydroperoxide absorbance | Potency, µM (top dose mostly 108 µM), most hits filed as inhibitors | 580,000 compounds, 1.1% hits | AID 1671190
Target sequence (P18054 whole entry, looked up): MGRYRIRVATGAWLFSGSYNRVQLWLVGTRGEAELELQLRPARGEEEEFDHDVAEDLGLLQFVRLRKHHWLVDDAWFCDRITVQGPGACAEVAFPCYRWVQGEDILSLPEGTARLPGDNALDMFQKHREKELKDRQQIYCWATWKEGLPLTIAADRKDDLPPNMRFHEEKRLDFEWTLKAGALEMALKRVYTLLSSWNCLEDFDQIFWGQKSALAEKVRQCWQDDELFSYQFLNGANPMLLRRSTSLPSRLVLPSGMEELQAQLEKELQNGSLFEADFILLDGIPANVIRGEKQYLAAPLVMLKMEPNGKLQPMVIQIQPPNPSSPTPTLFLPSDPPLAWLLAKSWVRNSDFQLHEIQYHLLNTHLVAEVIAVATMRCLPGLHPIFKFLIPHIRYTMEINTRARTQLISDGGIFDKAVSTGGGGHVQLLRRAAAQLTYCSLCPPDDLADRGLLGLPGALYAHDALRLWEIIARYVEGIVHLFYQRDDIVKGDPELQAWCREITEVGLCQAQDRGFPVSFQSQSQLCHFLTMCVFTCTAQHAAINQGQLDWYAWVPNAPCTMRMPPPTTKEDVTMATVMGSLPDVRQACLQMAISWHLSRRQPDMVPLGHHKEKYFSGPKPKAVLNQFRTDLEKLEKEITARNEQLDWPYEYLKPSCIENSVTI
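Purified human 12hLO (150 nM final) in 25 mM Hepes, 0.01% Triton X-100, pH 7.0 was preincubated 15 min at room temperature with compound. Then 40 uM arachidonic acid was added, 30 min. Hydroperoxide was read by Fe-XO absorbance ratio 573/405 nm.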
A number is an active result; – = inactive; ? = inconclusive; · = no result given. Calls come from the whole dose curve; as a rule, active = well fitted curve in the direction sought with a large enough effect; inconclusive = small, poorly fitted or top-dose-only effect, or another doubt; inactive = no such curve, though single readings can be large; an effect the other way counts as inactive or inconclusive.

SMILES	ELG1 DNA repair	Gal4-VP16 FLuc	RORgamma inh	TDP1 cell CPT	DT40 TDP1 no CPT	ALOX12 inh
CC1(C)NC(=O)N(Cc2coc(-c3cccc(Cl)c3)n2)C1=O	·	·	·	·	·	–
Nc1cc(S(=O)(=O)Nc2ccc(Cl)cc2)ccc1N1CCOCC1	15µM	16µM	–	7.3µM	5.2µM	45µM
Clc1cccc(CSc2ncn(-c3ccccc3)n2)c1	?	–	–	–	–	?
Cc1cccc(N2CCN(Cc3ccc(Br)o3)CC2)c1C	–	–	–	?	–	0.56µM
COc1ccc(-c2cc(C(F)(F)F)nc(-n3ccnc3C)n2)cc1	26µM	?	11µM	?	21µM	–
Cn1c(CSCc2ccc(F)cc2)nnc1SCC(=O)Nc1nccs1	16.4µM	–	–	10.3µM	13µM	–
O=C(OCc1cn([C@@H]2CN(CC3CCCCC3)[C@@H](c3ccccc3)C[C@H]2O)nn1)c1ccccc1	·	·	·	?	18.4µM	–
CCN(CC)S(=O)(=O)c1cccc(NC(=O)c2ccc3ccccc3n2)c1	·	·	·	·	·	–
C=C1C=C(C(F)F)n2ncc(C(=O)NCc3ccc(Cl)cc3Cl)c2N1	·	·	·	8.9µM	16µM	·
O=C(NC1CCCCC1)O[C@H]1CC[C@@]23CCCN2C(=O)CCC[C@H]3[C@H]1Cc1ccccc1	·	·	·	·	·	–
COc1ccc2c(=O)c3c(=O)n(Cc4ccco4)c(-c4ccccc4)nc3oc2c1	?	–	–	–	?	?
COc1ccccc1NC(=S)NNC(=O)c1ccncc1	–	–	–	–	?	–
O=C(NCc1ccccc1Cl)c1cnc(N2CCCCC2)c2ccccc12	·	·	·	18µM	?	?
S=C(NCCCc1cnc[nH]1)NCCCN(CCc1ccccc1)c1ccc(Br)cn1	·	·	·	10µM	8.9µM	·
CN(C)CCCNC(=S)NCCc1ccccc1	·	·	·	·	·	–
COc1ccc(-c2cnn3c2NC(=O)CC3C(=O)Nc2ccc(F)c(Cl)c2)cc1OC (centres undefined)	·	·	·	·	·	–
COC(=O)c1cc(=O)n(Cc2ccc(F)cc2)c(=Nc2ccccc2)s1	?	–	?	?	?	–
COc1ccc(-c2noc(-c3ccc4c(c3)OCO4)n2)cc1	?	–	–	–	–	–
CCOC(=O)c1cc2sccc2n1CC(=O)OC(C)C	–	–	–	–	–	–
CCCCCCCCN1C(=O)[C@H](CC(=O)NCC2CCCCC2)C[C@@]2(C(=O)OC)CCCCC=C12	·	·	·	21µM	16µM	–
Cc1onc(-c2ccccc2Cl)c1C(=O)Oc1ccc(Cl)cc1Cl	·	·	·	16.4µM	20.6µM	–
CN(C)c1ccc(C=C(c2nnnn2-c2ccccc2)c2nnnn2-c2ccccc2)cc1	12µM	–	–	21µM	16µM	–
CCOc1cc(-c2ccc(OC(=O)c3ccc(OC)cc3)c(OC)c2)cc(=O)c2c(C)oc(C)c12	·	·	·	15µM	18µM	–
CN(CC(=O)Nc1ccc(N2CCOCC2)cc1)C(=O)CCc1cc(C(C)(C)C)c(O)c(C(C)(C)C)c1	–	·	·	?	16µM	–
CCOC(=O)CNNC(=O)Nc1ccc(Cl)c(Cl)c1	–	–	–	–	–	–
CCCCOc1ccccc1C(=O)NNC(=S)NC(=O)c1ccccc1[N+](=O)[O-]	–	?	14µM	26µM	18µM	?
NC(c1csc(NC(=O)Nc2ccccc2Cl)n1)C1CCCCC1 (centres undefined)	·	·	·	23.1µM	16.4µM	–
O=C(CCN1C(=O)/C(=C/c2ccc(F)cc2)SC1=S)NC1C=CS(=O)(=O)C1 (centres undefined)	–	–	–	13µM	13µM	–
CCOc1ccc(NC(=NCc2ccc3c(c2)OCO3)SC2CC(=O)N(c3ccc(OCC)cc3)C2=O)cc1 (centres undefined)	?	–	–	?	–	–
COCCCNC(=O)N1CC(c2nc(CCOCC3CCOCC3)no2)C1	·	·	·	·	·	–
